PLK1 PBD inh = PLK1 (human) polo-box domain binding inhibition; P53350; Plk1 PBD binding of FITC phosphopeptide, fluorescence polarization; Potency, µM, without a hit: max response, negative = inhibition, most hits filed as inhibitors; 2.8% of 360,000 active; AID 720504; also: potency is read from the fitted curve at half-maximal effect; series mostly up to about 57 µM; nearly all actives have a fitted effect of over 65% in size
Target sequence (P53350 whole entry, looked up, the tested form may be a part): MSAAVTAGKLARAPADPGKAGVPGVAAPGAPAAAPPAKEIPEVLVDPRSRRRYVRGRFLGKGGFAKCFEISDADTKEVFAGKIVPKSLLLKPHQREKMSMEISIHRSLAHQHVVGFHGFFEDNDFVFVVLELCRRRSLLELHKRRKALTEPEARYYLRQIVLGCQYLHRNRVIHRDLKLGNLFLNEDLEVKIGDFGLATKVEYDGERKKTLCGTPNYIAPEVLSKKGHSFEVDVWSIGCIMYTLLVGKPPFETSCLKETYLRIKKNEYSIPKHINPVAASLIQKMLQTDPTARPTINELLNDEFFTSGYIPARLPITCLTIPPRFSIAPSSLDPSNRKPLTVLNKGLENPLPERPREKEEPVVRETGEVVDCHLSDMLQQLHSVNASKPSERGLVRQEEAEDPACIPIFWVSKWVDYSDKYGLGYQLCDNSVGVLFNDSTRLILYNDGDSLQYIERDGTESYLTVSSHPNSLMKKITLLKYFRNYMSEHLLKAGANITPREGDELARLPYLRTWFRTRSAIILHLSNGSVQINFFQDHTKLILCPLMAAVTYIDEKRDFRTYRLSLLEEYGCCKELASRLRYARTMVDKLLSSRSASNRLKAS
GCN5L2 inh = GCN5L2 (KAT2A) acetyltransferase inhibition; Q92830; GCN5L2 HAT assay, ThioGlo1 CoA-SH fluorescence; Potency, µM (doses to about 58.9 µM), for the others: at the highest dose activity change, negative = inhibition, usual class: inhibitors; 0.21% of 390,000 active; also: potency is read from the fitted curve at half-maximal effect
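Preincubate 20nM GCN5L2 with compound 15 min, RT → add 50uM ThioGlo1 + 75uM H3(1-25) + 70uM acetyl-CoA → read fluorescence 0 and 20 min. Primary qHTS; fluorescent artifacts likely.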
GLS inh = blocks human kidney-isoform glutaminase activity; O94925; GLS enzymatic activity, qHTS titration; Potency, µM (top dose mostly 45.5 µM), without a hit: at the highest dose activity change, negative = inhibition, hits mostly inhibitors; 0.21% of 410,000 active; AID 624170; also: potency is read from the fitted curve at half-maximal effect
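hKGA in 45 mM KH2PO4 (pH 8.2), 0.02% Tween-20 with compound, then 1mM L-Glutamine (stock as added) plus glutamate oxidase/HRP/Amplex red coupling mix. Fluorescence read initially and after 30 min at RT; signal change reflects glutamate formation.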
VDR inhibitor = vitamin D3 receptor (human) inhibition; P11473; VDR-SRC2-3 peptide fluorescence polarization, 2 h; Potency, µM, for inactives: max response, negative = inhibition, most hits filed as inhibitors; 0.93% of 400,000 active; also: potency is read from the fitted curve at half-maximal effect
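Inhibition of the VDR/SRC2-3 peptide interaction is quantified by fluorescence polarization. Compounds (23 nl, pintool) incubate with the reagents for 2 hours at ambient room temperature.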
PI4K2A block = blocks human PI4K2A kinase activity; activity change, negative = inhibition, % at 76.9 µM; purified PI4K2A, ADP-Glo luminescence, 1 h; active compounds read low; Q9BTU6; 0.13% of 420,000 active; AID 1346378; in the data active = activity change below about -50%; inconclusive = mostly about -30% to -49%;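 also: -100% = wells without enzyme as full effect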
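Compounds are screened against recombinant PI4K2A using PI as substrate and ATP, the latter dispensed at 300 microM. Reactions run one hour at ambient temperature before ADP-Glo detection; full inhibition defined by wells lacking enzyme.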
* = called active by the depositor; ? = inconclusive; nt = no result given. In the library only some 3.1% were active in any assay of this set; here they are far more common. Unless noted, calls follow the shape of the dose curve; as a rule, active = well fitted curve in the direction sought with a large enough effect; inconclusive = small, poorly fitted or top-dose-only effect, or another doubt; inactive = no such curve, though single readings can be large; an effect the other way counts as inactive or inconclusive. Unless noted, % is scaled to controls: 0 for no effect and ±100 for the full control effect.

SMILES	PLK1 PBD inh	GCN5L2 inh	GLS inh	VDR inhibitor	PI4K2A block
Cc1cc(C)nc(NNC(=O)NC2CCCCC2)n1	27µM*	-5%	27%	?	1
COc1ccc(Br)cc1C(=O)Nc1ccccc1N1CCN(C(=O)c2ccccc2)CC1	24µM*	-18%	0%	6%	-2
CC[C@H](C)[C@H](NC(=O)[C@H](Cc1ccccc1)NC(=O)[C@H](CC(C)C)NC(=O)[C@H](CCSC)NC(=O)[C@H](CCC(=O)O)NC(=O)[C@H](CCC(=O)O)NC(=O)[C@H](CC(=O)O)NC(=O)[C@H](CO)NC(=O)[C@@H]1CCCN1C(=O)[C@H](CCCCN)NC(=O)[C@@H](N)[C@@H](C)O)C(=O)N[C@@H](Cc1ccc(O)cc1)C(=O)NCC(=O)N[C@@H](Cc1cnc[nH]1)C(=O)N[C@@H](Cc1ccc(O)cc1)C(=O)N[C@@H](CCCCN)C(=O)N[C@@H](CCC(N)=O)C(=O)N[C@@H](C)C(=O)N[C@H](C(=O)N[C@H](C(=O)NCC(=O)N[C@@H](CC(=O)O)C(=O)N[C@H](C(=O)N[C@@H](CC(N)=O)C(=O)N[C@H](C(=O)N[C@@H](CCC(=O)O)C(=O)N[C@@H](CCCNC(=N)N)C(=O)N1CCC[C@H]1C(=O)NCC(=O)N[C@@H](CCSC)C(=O)N[C@@H](CC(C)C)C(=O)N[C@@H](CC(=O)O)C(=O)N[C@@H](Cc1ccccc1)C(=O)N[C@H](C(=O)O)[C@@H](C)O)[C@@H](C)O)[C@@H](C)CC)C(C)C)[C@@H](C)O	nt	8%	nt	2%	nt
CC(=O)N1N=C(c2ccco2)CC1c1cc2cc(C)ccc2nc1Cl (stereo unspecified)	-3%	-5%	5.6µM*	-7%	-3
O=C(c1ccc(Cl)cc1)C1CCN(C(=O)C2CC2)CC1	2%	14µM*	6%	8%	2
CCOC(=O)Cc1csc(NC(=O)Cn2cnc3c2c(=O)n(C)c(=O)n3C)n1	12µM*	?	-5%	?	-2
Cc1ccc2c(c1)/C(=C/c1ccccc1)C(=O)N2	-16%	-19%	-10%	?	2
CC1(c2ccccc2)NC(=O)N(CC(=O)NCCC2=CCCCC2)C1=O (stereo unspecified)	-23%	28µM*	-20%	-15%	-5
S=C(CSc1ccccc1)Nc1cccc2ccccc12	11µM*	nt	18%	nt	-11
Cc1ccc(OCc2cc(C(=O)N(C)Cc3cnc4ccccn34)no2)cc1C	21µM*	-3%	-25%	?	1
COc1cc(C)cc(C(=O)C=Cc2ccccc2)c1O	?	nt	-12%	?	11
C[C@@H]1[C@H](c2ccccc2)Oc2ccc(Cl)cc2S(=O)(=O)N1CC1CCCN1C(=O)OC(C)(C)C (stereo partly specified)	24µM*	nt	8%	?	-2
Cc1nc(SCc2ccc([N+](=O)[O-])cc2)n[nH]1	-16%	-3%	7%	14%	11
COCC(=O)N1CCC(C(=O)NCC2COc3ccccc3O2)CC1 (stereo unspecified)	nt	nt	nt	nt	-1
O=C1CCN(CCc2ccccc2)CCN1[C@H](CSc1ccccc1)c1ccccc1	-6%	-3%	0%	-2%	-63*
O=C(CCc1ccccc1-c1ccccc1CCNC(=O)c1ccccc1)NCc1ccccc1	nt	nt	nt	nt	-1
Cc1ccc(C)n1-c1ccc(N2CCOCC2)cc1	-8%	-3%	21%	-7%	-1
COCCn1c(=O)c2c(nc3n2CC(C)CN3Cc2ccccc2)n(C)c1=O (stereo unspecified)	-22%	-1%	7%	0%	5
CCCn1nc(-c2ccccc2)c2nc3ccccc3nc21	17µM*	-9%	3%	3%	3
CSc1ccccc1OCc1cc(C(=O)N(C)CCn2nc(C)cc2C)no1	3.4µM*	1%	?	?	-6
COc1ccc(CCNC(=O)CSC(=O)c2ccccc2)cc1OC	21µM*	-8%	7%	?	25
CN(Cc1ccccc1Cl)C(=O)CN1C(=O)C2(OCCCO2)c2ccccc21	nt	nt	nt	nt	1
CCO/C=C1/C(=O)N(CC)c2ccccc21	15µM*	-6%	-14%	-17%	-3
COC(=O)c1sc(-c2ccc(C(C)(C)C)cc2)cc1NC(=O)CSCC(=O)O	?	?	27%	-18%	-3
CC(C)(C)C1CCc2c(sc(NC(=O)C3CC=CCC3C(=O)O)c2C#N)C1 (stereo unspecified)	21µM*	-29%	21%	?	0
SMILES	PLK1 PBD inh	GCN5L2 inh	GLS inh	VDR inhibitor	PI4K2A block
CCCCc1ccc2nc(NC(=O)c3cccs3)sc2c1	nt	nt	nt	nt	-4
Cc1cc(O)c(C(C)C)cc1N=Cc1ccc(N(C)C)cc1	-18%	nt	-4%	45µM*	-6
c1ccc(OCc2nnc3sc(C4COc5ccccc5O4)nn23)cc1 (stereo unspecified)	24µM*	-23%	-10%	71µM*	-13
CCCCC(CC)CN=C(N)NC(N)=NCCCCCCN=C(N)NC(N)=NCC(CC)CCCC (stereo unspecified)	?	-21%	16µM*	5%	-8
O=C(NCc1ccccc1)c1ccc2nccnc2c1	-4%	-1%	3%	-11%	-3
O=C1N=C(N2CCOCC2)S/C1=C/c1ccc(-c2ccc(F)cc2)o1	-4%	22µM*	-1%	-5%	7
O=C(O)C/C(=C\c1cccc(NC(=O)c2ccccc2Cl)c1)c1nc2ccccc2s1	27µM*	-13%	31%	-26%	-13
O=C(c1cc(-c2ccccc2)nc2ccccc12)N1CCN(c2ccccc2O)CC1	8%	-9%	7.1µM*	5%	-1
O=C(c1ccccc1)N1CCN(Cc2cccc(Oc3ccccc3)c2)CC1	24µM*	-3%	21%	?	1
COc1cc(OC)nc(O[C@H](C(=O)O)C(OC)(c2ccccc2)c2ccccc2)n1	nt	nt	nt	nt	1
Clc1cccc(-c2nn3c(Cn4cnc5ccccc54)nnc3s2)c1	11µM*	-1%	-21%	?	-3
N#Cc1cnc2c(-c3ccccc3)c(-c3ccccc3)nn2c1N	19µM*	3%	?	?	3
COc1ccc(NC(=O)Cn2c(=O)n(CCCC(=O)NCCc3ccc(C)cc3)c(=O)c3ccccc32)cc1Cl	nt	-1%	2%	1%	-4
CCN(CC)CCNc1nc(-c2ccco2)c2c(c1C#N)CC(C)(C)OC2	-5%	3%	1%	1%	0
O=c1c2nccnc2[nH]c(=S)n1Cc1ccccc1Cl	-8%	-8%	10µM*	-5%	-1
COC(=O)[C@]12C[C@H](CC(=O)NCCc3ccccc3OC)C(=O)N(CCC3=CCCCC3)C1=C[C@H](C1CCCC1)O[C@@H]2C	nt	nt	nt	nt	3
Clc1ccccc1-c1nnn(Cc2ccc(-c3nn[nH]n3)cc2)n1	27µM*	-22%	55%	-22%	0
O=S1(=O)c2ccccc2OC(COCc2ccccc2)CN1Cc1ccccc1 (stereo unspecified)	-13%	-12%	0%	6%	5
CC1CCCCN1CCCOC(=O)c1ccc(OC2CCCCC2)cc1 (stereo unspecified)	nt	nt	nt	nt	2
COc1cc(C(O)P(=O)(OCC(C)C)OCC(C)C)cc(OC)c1OC (stereo unspecified)	12µM*	-3%	10%	-8%	-5
S=c1nc(-c2ccccc2Br)[nH][nH]1	?	?	0%	-2%	-2
O=C(c1ccccc1)C1CCN(C(=O)c2ccc(Cl)cc2)CC1	-1%	7%	10%	-8%	5
CCNc1ccccc(C(=O)/C=C/c2ccc3c(c2)OCO3)c1=O	24µM*	-14%	-5%	?	-12
O=C(CN1CCc2ccccc21)NC(=O)NCc1ccccc1	27µM*	-12%	0%	-6%	0
O=C(Nc1nc2ncccn2c1-c1ccc(F)c(F)c1)c1ccc(F)cc1	nt	nt	nt	nt	-5
Cc1ccc(S(=O)(=O)N2[C@@H](c3ccccc3)C(C(=O)O)=CC[C@H]2c2ccc(C(C)C)cc2)cc1	?	-24%	24%	-25%	-4
O=C(O)C(Cc1c[nH]c2ccccc12)NS(=O)(=O)c1ccc(Cl)cc1 (stereo unspecified)	-6%	-4%	2%	-20%	-3

Source: PubChem BioAssay
